Screen size: about 5,500 compounds; about 2,000 (36%) were called active. About 18% were inconclusive and are not listed. Rule as the data show it: active = normalized growth mostly below about 0.91 (no sharp cut-off); inconclusive = no clear call, values can overlap the other calls; inactive = mostly above about 0.92. The list shows a part of the results.
Test: chemical genetic growth profiling, strain panel (AID 1159580);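 also: tested at 20 µM; growth read once vehicle control cultures reached saturation at 30 °C; 1 = growth at the plate median or of vehicle wells; lower values mean less growth of the strain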
Conditions: growth OD
[1] = S. cerevisiae deletion strains, locus YAL013W, strain DEP1, stronger effect = lower value
[2] = S. cerevisiae deletion strains, locus YBR229C, strain ROT2, stronger effect = lower value
[3] = S. cerevisiae deletion strains, locus YDL101C, strain DUN1, stronger effect = lower value
[4] = S. cerevisiae deletion strains, locus YDL134C, strain PPH21, stronger effect = lower value
[5] = S. cerevisiae deletion strains, locus YDR150W, strain NUM1, stronger effect = lower value
[6] = S. cerevisiae deletion strains, locus YEL061C, strain CIN8, stronger effect = lower value
[7] = S. cerevisiae deletion strains, locus YGR078C, strain PAC10, stronger effect = lower value
[8] = S. cerevisiae deletion strains, locus YHR030C, strain SLT2, stronger effect = lower value
[9] = S. cerevisiae deletion strains, locus YHR087W, strain rtc3, stronger effect = lower value
[10] = S. cerevisiae deletion strains, locus YJL187C, strain SWE1, stronger effect = lower value
[11] = S. cerevisiae deletion strains, locus YJR043C, strain POL32, stronger effect = lower value
[12] = S. cerevisiae deletion strains, locus YJR075W, strain HOC1, stronger effect = lower value
[13] = S. cerevisiae deletion strains, locus YKL190W, strain CNB1, stronger effect = lower value
[14] = S. cerevisiae deletion strains, locus YLR039C, strain RIC1, stronger effect = lower value
[15] = S. cerevisiae deletion strains, locus YLR058C, strain SHM2 (second series), stronger effect = lower value
[16] = S. cerevisiae deletion strains, locus YLR085C, strain ARP6, stronger effect = lower value
[17] = S. cerevisiae deletion strains, locus YLR262C, strain YPT6, stronger effect = lower value
[18] = S. cerevisiae deletion strains, locus YML094W, strain GIM5, stronger effect = lower value
[19] = S. cerevisiae deletion strains, locus YMR219W, strain ESC1, stronger effect = lower value
[20] = S. cerevisiae deletion strains, locus YMR263W, strain SAP30, stronger effect = lower value
[21] = S. cerevisiae deletion strains, locus YMR307W, strain GAS1, stronger effect = lower value
[22] = S. cerevisiae deletion strains, locus YNL153C, strain GIM3, stronger effect = lower value
[23] = S. cerevisiae deletion strains, locus YNL298W, strain CLA4 (second series), stronger effect = lower value
[24] = S. cerevisiae deletion strains, locus YNL322C, strain KRE1, stronger effect = lower value
[25] = S. cerevisiae deletion strains, locus YNR030W, strain Alg12, stronger effect = lower value
[26] = S. cerevisiae deletion strains, locus YOL006C, strain TOP1, stronger effect = lower value
[27] = S. cerevisiae deletion strains, locus YPL055C, strain LGE1, stronger effect = lower value
[28] = S. cerevisiae deletion strains, locus YPL241C, strain CIN2, stronger effect = lower value
[29] = S. cerevisiae deletion strains, locus YPR135W, strain CTF4, stronger effect = lower value
[30] = S. cerevisiae deletion strains, locus YCL061C, strain MRC1, stronger effect = lower value

Measured: normalized growth

O=C(Nc1nncs1)c1ccncc1
inactive: [1] 0.983 | [2] 1 | [3] 0.999 | [4] 1.02 | [5] 0.946 | [6] 0.999 | [7] 1 | [8] 0.996 | [9] 1 | [10] 0.992 | [11] 1.01 | [12] 0.991 | [13] 1.03 | [14] 1.08 | [15] 1 | [16] 1.04 | [17] 1.05 | [18] 1.02 | [19] 1 | [20] 0.949 | [21] 1.02 | S. cerevisiae deletion strains, locus YNL128W, strain TEP1, stronger effect = lower value 1.02 | [22] 0.995 | [23] 1.07 | [24] 1 | [25] 1.04 | [26] 1.08 | [27] 0.888 | [28] 1.03 | [29] 1.05 | S. cerevisiae strains, strain wild type, stronger effect = lower value 1.04

O=C(Nc1nccs1)c1ccc([N+](=O)[O-])cc1
inactive: [1] 0.979 | [2] 0.97 | [30] 0.992 | [3] 0.972 | [4] 1.01 | [5] 0.984 | [6] 0.968 | [7] 0.973 | [8] 0.977 | [9] 0.973 | [11] 1.02 | [12] 0.924 | [13] 1 | [14] 0.851 | [15] 0.981 | [17] 0.917 | [18] 0.94 | [19] 0.978 | [20] 0.986 | [21] 0.905 | [22] 0.976 | [23] 0.976 | [24] 0.983 | [25] 0.97 | [27] 0.97 | [28] 0.954 | [29] 0.933
active: [16] 0.729 | [26] 0.514

O=C(CSc1nnc(NC(=O)c2cccc([N+](=O)[O-])c2)s1)Nc1ccc2c(c1)OCO2
inactive: [1] 0.991 | [2] 0.995 | [30] 1.01 | [3] 0.986 | [5] 0.982 | [6] 0.982 | [7] 0.991 | [8] 0.985 | [9] 0.997 | [10] 0.995 | [11] 0.977 | [12] 1.02 | [14] 0.976 | [15] 0.985 | [16] 0.996 | [17] 0.985 | [18] 0.948 | [19] 1 | [20] 1.01 | [21] 1.05 | [22] 1.01 | [23] 1 | [24] 0.989 | [25] 1.01 | [27] 0.998 | [29] 0.939

S=C(Nc1ccccc1)Nc1nccs1
inactive: [1] 1.01 | S. cerevisiae deletion strains, locus YAL040C, strain CLN3, stronger effect = lower value 1.01 | S. cerevisiae deletion strains, locus YCL061C, strain MRC1 (second series), stronger effect = lower value 0.993 | [5] 0.974 | S. cerevisiae deletion strains, locus YDR363W, strain ESC2, stronger effect = lower value 0.977 | S. cerevisiae deletion strains, locus YER002W, strain NOP16, stronger effect = lower value 0.991 | [7] 0.988 | [21] 0.993 | S. cerevisiae deletion strains, locus YNL175C, strain NOP13, stronger effect = lower value 0.999 | S. cerevisiae deletion strains, locus YNL197C, strain WHI3, stronger effect = lower value 0.993 | S. cerevisiae deletion strains, locus YNL224C, strain SQS1, stronger effect = lower value 0.995 | [27] 0.948
active: [22] 0.772
